According to the supplement of paper PMC7057948, “A genome-wide approach for identification and characterisation of metabolite-inducible systems” (Nature Communications, 2020):

What was measured:
Experiment in all cases: relative induction of RFP reporter vs primary effector (background-corrected); higher = stronger activation of the biosensor
Details in all cases: inducer concentration 5 mM; 6 h; Cupriavidus necator H16; minimal medium + 0.4% gluconate
[1] = test system: AcoR/P_H16_RS19445 acetoin biosensor (pEH052)
Description: (§1)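 C. necator H16 strains, each carrying one of 21 transcription factor/inducible promoter–mRFP biosensor plasmids, were grown in minimal medium in 96-well plates (robotic platform). Each was exposed to 46 structurally or metabolically related compounds at 5 mM at 30 °C. OD-normalised RFP fluorescence was read 6 h later and expressed as relative induction (%) = 100 × (FL compound − FL uninduced)/(FL primary inducer − FL uninduced); mean of n=4.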

[2] = test system: AraC/P_araBAD L-arabinose biosensor (pEH176)
Description: as §1

[3] = test system: BenM/P_H16_RS09790 benzoate biosensor (pEH148)
Description: as §1

[4] = test system: FdsR/P_H16_RS03165 formate biosensor (pEH134)
Description: as §1

[5] = test system: GabR/P_H16_RS23655 GABA biosensor (pEH256)
Description: as §1

[6] = test system: HpdR/P_H16_RS18295 3-hydroxypropanoate biosensor (pEH010)
Description: as §1

[7] = test system: KynR/P_H16_RS14030 L-kynurenine biosensor (pEH136)
Description: as §1

[8] = test system: NahR/P_H16_RS08125 salicylate biosensor (pEH042)
Description: as §1

[9] = test system: OapR/P_H16_RS01330 beta-alanine biosensor (pEH147)
Description: as §1

[10] = test system: PcaQ/P_H16_RS30145 3,4-dihydroxybenzoate biosensor (pEH161)
Description: as §1

[11] = test system: PhhR/P_H16_RS18365 L-phenylalanine biosensor (pEH137)
Description: as §1

[12] = test system: SauR/P_H16_RS13695 sulfonatoacetate biosensor (pEH157)
Description: as §1

[13] = test system: TtdR/P_H16_RS10665 tartrate biosensor (pEH083)
Description: as §1

[14] = test system: XdhR/P_H16_RS05055 xanthine biosensor (pEH154)
Description: as §1

[15] = test system: heterologous inducible system pEH002 (rhamnose/acrylate/cumate/itaconate set)
Description: as §1

[16] = test system: heterologous inducible system pEH020 (rhamnose/acrylate/cumate/itaconate set)
Description: as §1

[17] = test system: heterologous inducible system pEH040 (rhamnose/acrylate/cumate/itaconate set)
Description: as §1

[18] = test system: heterologous inducible system pEH086 (rhamnose/acrylate/cumate/itaconate set)
Description: as §1

[19] = test system: PhgR/P_H16_RS05530 phenylglyoxylate biosensor (pEH155)
Description: as §1
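Also: RFP excited at 585 nm with emission read at 620 nm, culture medium blanks subtracted from fluorescence and absorbance prior to normalisation.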

| SMILES | relative induction of RFP reporter [1] [%] | relative induction of RFP reporter [2] [%] | relative induction of RFP reporter [3] [%] | relative induction of RFP reporter [4] [%] | relative induction of RFP reporter [5] [%] | relative induction of RFP reporter [6] [%] | relative induction of RFP reporter [7] [%] | relative induction of RFP reporter [8] [%] | relative induction of RFP reporter [9] [%] | relative induction of RFP reporter [10] [%] | relative induction of RFP reporter [11] [%] | relative induction of RFP reporter [12] [%] | relative induction of RFP reporter [13] [%] | relative induction of RFP reporter [14] [%] | relative induction of RFP reporter [15] [%] | relative induction of RFP reporter [16] [%] | relative induction of RFP reporter [17] [%] | relative induction of RFP reporter [18] [%] | relative induction of RFP reporter [19] [%] |
| --- | --- | --- | --- | --- | --- | --- | --- | --- | --- | --- | --- | --- | --- | --- | --- | --- | --- | --- | --- |
| O=CC(=O)O [glyoxylate] | -0.798 | 0.00961 | -0.0259 | -3.09 | -0.762 | -0.292 | -0.15 | 0.0197 | 0.146 | 0.0806 | 0.0787 | -0.00107 | 0.296 | -0.199 | 0.0215 | -0.333 | -0.263 | 0.035 | – |
| O=C(O)/C=C\C=C/C(=O)O [cis,cis-muconate] | -0.277 | -0.0203 | -0.00774 | 0.498 | -1.92 | 0.114 | 0.571 | 0.022 | 0.13 | -0.0137 | -0.13 | -0.0287 | 0.125 | -0.143 | -0.00409 | 0.263 | 0.756 | 0.0837 | -0.341 |
| O=c1[nH]cnc2nc[nH]c12 [hypoxanthine] | -1.99 | 0.0138 | -0.0181 | -4.61 | -0.0294 | 0.126 | -0.263 | 0.0182 | 1.08 | -0.186 | -0.204 | 0.0689 | 0.797 | 166 | 0.00894 | -1.8 | -0.718 | 0.0665 | 0.109 |
| CCC(=O)O | – | – | – | – | – | 0.144 | – | – | – | – | – | – | – | – | – | – | – | – | – |
| O=C(O)CC(CC(=O)O)C(=O)O [tricarballylate] | -0.69 | -0.0168 | -0.036 | -2.35 | -2.41 | -0.311 | -0.332 | -0.00531 | -1.38 | -0.249 | -0.293 | 0.0103 | 1.3 | -1.15 | 0.0188 | -1.48 | 0.497 | -0.0817 | -0.562 |
